MITF inh = MITF inhibitors, primary screen, biochemical, AlphaScreen, human. AlphaScreen MITF homodimerization, bead proximity signal. inhibition, % at 2.6 µM. hit rate 0.91% among 650,000. Microphthalmia-associated transcription factor (Homo sapiens), O75030; in the data active = inhibition above about 50%;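 note: 0% = vehicle wells with protein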
GPR151 activ = activators of human GPR151, primary screen, cell-based, PathHunter beta-arrestin, luminescence; hit rate 1% among 650,000; activation, % at 11.2 µM; PathHunter beta-arrestin GPR151 cells; AID 1508602, 2020; G-protein coupled receptor 151 (Homo sapiens), Q8TDV0; in the data active = activation above about 4.9%;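 note: 0% = median of compound wells and 100% = cells with positive control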
Target sequence (Q8TDV0 whole entry, looked up): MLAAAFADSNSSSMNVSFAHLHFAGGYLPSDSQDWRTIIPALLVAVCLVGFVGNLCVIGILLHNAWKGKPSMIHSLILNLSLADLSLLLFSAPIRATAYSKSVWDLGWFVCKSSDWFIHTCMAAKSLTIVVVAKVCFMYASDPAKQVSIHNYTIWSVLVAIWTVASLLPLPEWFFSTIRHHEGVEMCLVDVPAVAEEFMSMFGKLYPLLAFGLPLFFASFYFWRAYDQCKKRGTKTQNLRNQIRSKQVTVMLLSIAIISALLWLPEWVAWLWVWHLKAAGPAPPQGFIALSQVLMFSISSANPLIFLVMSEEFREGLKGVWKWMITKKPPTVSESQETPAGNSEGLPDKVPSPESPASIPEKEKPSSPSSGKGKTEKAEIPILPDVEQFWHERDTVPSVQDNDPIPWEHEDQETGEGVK
FBW7 act = FBW7 E3 ligase activators, primary screen, biochemical, AlphaScreen, human; hit rate 0.13% among 650,000; AlphaScreen FBW7–phospho-cyclin E peptide binding, activator screen; AID 1259310, 2017; normalized activity (activation), % at 26.1 µM; F-box/WD repeat-containing protein 7 (Homo sapiens), Q969H0; in the data active = normalized activity above about 1.9%;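 note: purified mutant Fbw7 with reduced substrate affinity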
TEAD-YAP block = TEAD-YAP interaction inhibition, primary screen, TEAD-YAP interaction inhibitor project, luminescence, HEK-TIYL cells; TEAD-Gal4/YAP UAS-luciferase luminescence; inhibition, % at 9.12 µM; hit rate 1.4% among 640,000; AID 1259422, 2018; in the data active = inhibition above about 32%;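 note: 0% = median of test compound wells and 100% = reference inhibitor wells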
* = called active by the depositor. Shown are actives, neighbours in structure and some others; about 3.5% of the full set was active somewhere.

SMILES | MITF inh | GPR151 activ | FBW7 act | TEAD-YAP block
Oc1ccc(N=Nc2ncn[nH]2)c(O)c1 | 92* | 0 | 0 | 11
COc1ccc(NC(=O)C(Cc2c[nH]c3ccccc23)NC(=O)c2ccccc2)cc1 (centres undefined) | 5 | 0 | 0 | 62*
CC(=O)Nc1ccc(Nc2nc(NCCN3CCOCC3)nc3c2ncn3-c2ccsc2)cc1 | -5 | 0 | 0 | 51*
O=C(CC1C(=O)NCCN1C/C=C/c1ccccc1)NCCc1ccccc1C(F)(F)F (centres undefined) | -6 | 0 | 0 | -6
CC(=O)Cn1cnc2c(nnn2-c2cccc(F)c2)c1=O | -10 | -1 | 0 | -17
O=C(CNc1ccc2ccccc2c1)N/N=C/c1ccc(O)cc1O | -4 | 2 | 0 | 40*
Cc1cc(=O)n2nc(N3CCCC(C(=O)NCCCSC4CCCCC4)C3)sc2n1 (centres undefined) | 6 | 1 | 0 | 9
O=C(Nc1cc(=O)[nH]c(=O)[nH]1)c1cccc(Br)c1 | 13 | 0 | 1 | 44*
O=C(Nc1ccc(F)c(Cl)c1)c1ccc(Cl)c([N+](=O)[O-])c1 | 3 | 1 | 0 | 2
CN1CCN(C(=O)c2ccc(-c3nc(Nc4ccc(N5CCOCC5)cc4)c4ncn(-c5ccsc5)c4n3)cc2)CC1 | 17 | 2 | 0 | -11
Oc1c(CN2CCOCC2)ccc2ccccc12 | 13 | 0 | 0 | 5
COc1cc(Br)cc(/C=N/NC(=O)c2ccc(C)nc2)c1O | 64* | 0 | -1 | 28
c1ccc(-n2cnc3c(NC4CC4)nc(Nc4ccncc4)nc32)cc1 | 10 | 2 | 0 | 38*
O=C(CSc1nc2ccc(NC(=O)c3ccccc3C(=O)O)cc2s1)NCc1ccccc1 | 5 | -1 | 0 | 41*
O=C(CNC1CCCCC1)Nc1c2c(nc3c1CCC3)CCC2 | 40 | 0 | 0 | -7
Nn1c(CSc2nc3ccccc3o2)nnc1CSc1nc2ccccc2o1 | 0 | -1 | 0 | 4
c1cc(-n2cnc3c(NCCN4CCOCC4)nc(Nc4ccc(N5CCOCC5)cc4)nc32)cs1 | -17 | 1 | 0 | 62*
CCN(CC)CCCNCC(=O)N1c2ccccc2Sc2ccccc21 | 8 | -2 | 0 | 40*
Cc1csc(NC(=O)C2CCCN(S(=O)(=O)c3cccc4cccnc34)C2)n1 (centres undefined) | 6 | 0 | 0 | 17
O=C1NC(=O)N(Cc2ccco2)C(=O)/C1=C\c1ccc(-c2ccc(Br)cc2)o1 | 70* | 0 | 0 | 0
O=C(Nc1ccc(N2CCOCC2)cc1)c1cccc(-n2cc(-c3nc4ccccc4o3)cn2)c1 | -5 | -1 | 2.4* | -6
COC(=O)Cn1cnc2sc(C)c(-c3ccc(Br)cc3)c2c1=O | 16 | -1 | 0 | -1
CNC(=O)c1ccccc1Nc1cc(Nc2ccc3[nH]c(=O)oc3c2)ncc1C(F)(F)F | 11 | 1 | 0 | 33*
CCOC(=O)CSc1nnc(CNC(=O)c2ccc(OC)cc2)n1CC | 16 | 0 | 0 | 5
CC(=O)c1ccc(Oc2ccc(-c3cnc4ccccc4n3)cc2[N+](=O)[O-])cc1 | 2 | 0 | 0 | -4
SMILES | MITF inh | GPR151 activ | FBW7 act | TEAD-YAP block
c1ccc(N2CCN(c3nc(Nc4ccc(N5CCOCC5)cc4)c4ncn(C5CCCCC5)c4n3)CC2)nc1 | 52* | -1 | 0 | 25
O=C(O)C(=O)/C(=C\c1ccsc1)c1ccc2ccccc2n1 | 22 | -5 | 0 | 45*
CC(C)[C@@H]1NC(=O)[C@H]2CN(CCCc3ccccc3)CCN2C1=O | 8 | -1 | 0 | -1
COc1ccc(-c2cnn3c(NCCCN4CCOCC4)ccnc23)cn1 | -15 | -1 | 0 | -3
CC(=O)NC(c1ccccc1C)c1ccc2cccnc2c1O (centres undefined) | 24 | -1 | -1 | 85*
COc1ccc(OC)c(CN(C)CCc2ccccn2)c1 | 40 | 3 | 0 | -1
Cc1ccnc(NC(=O)Nc2ccc(Cl)c(Cl)c2)c1 | 8 | 0 | 0 | -59
O=C(Nc1ccc(Oc2ccccc2)cc1)c1ccc(F)c(S(=O)(=O)NC2CCCC2)c1 | 0 | 0 | 0 | 65*
COc1cccc(CN(C)C(=O)c2cnc3cc(-c4cn[nH]c4)ccn23)c1 | -5 | -1 | 0 | 46*
Cc1ccc(C(=O)NCc2ccccc2)o1 | 10 | 0 | 0 | 3
COc1cccc(OC)c1OCCN1CCNCC1 | 3 | 0 | 0 | -7
Cc1ccc(Cl)c2c1NC(=O)C2(O)CC(=O)c1ccc(Br)s1 (centres undefined) | -6 | 0 | 0 | -4
CC1Cc2ccccc2N1C(=O)CN1CCc2ccccc2C1 (centres undefined) | 17 | -2 | 0 | 12
COc1ccc(S(=O)(=O)NCc2ccncc2)cc1 | 10 | 1 | 0 | 43*
CCCCOc1ccc(CSCCN)cc1 | 3 | -1 | 0 | 46*
COc1ccc(C2CC(=O)C3=C(C2)NC(=O)CC3c2cccc(OC)c2OC)cc1 (centres undefined) | 18 | 0 | 0 | 9
COc1cc(Br)cc(/C=N/NC(=O)c2cc(C)[nH]n2)c1O | 55* | 1 | 0 | 19
Cc1ccc(C)c(OCC(=O)Nc2nccs2)c1 | 12 | -2 | 0 | -14
OCCN1CCN(c2ncnc3ccc(Br)cc23)CC1 | -18 | 0 | 0 | 39*
CCOC(=O)/C(C#N)=N/Nc1ccccc1C#N | 52* | -1 | 0 | -8
Cn1c(/C=C/c2cccc(Oc3ccccc3)c2)c([N+](=O)[O-])c(=O)n(C)c1=O | 5 | 1 | 0 | 45*
COc1ccc(C2=NOC(C(=O)NCCc3ccc(OC)c(OC)c3)C2)cc1 (centres undefined) | 2 | 0 | 0 | -17
CC1=C(C(=O)Nc2ccc(Cl)cc2)C(c2ccccc2)C(C#N)=C(SCC(=O)Nc2ccc(C)c(Cl)c2)N1 (centres undefined) | -2 | -2 | 0 | 4
CCOc1ccc(Br)cc1C(=O)N/N=C/c1ccc(C)o1 | -8 | 0 | 0 | 36*
COC(=O)c1ccc(C(=O)NC(=S)Nc2ccc3nc(C)sc3c2)cc1 | 4 | 2 | 0 | 2
SMILES | MITF inh | GPR151 activ | FBW7 act | TEAD-YAP block
COc1cc(/C=C2/NC(=O)N(Cc3ccc(Br)cc3)C2=O)cc2c1OCO2 | -2 | 1 | 0 | 60*
COc1ccc(C(=O)NCC#N)cc1OC | 9 | -1 | 0 | -5
O=C1OC(c2ccc(Cl)cc2)=N/C1=C\c1ccc(OCc2ccccc2)cc1 | 8 | 1 | 0 | -11
Cc1ccccc1NC(=O)N1CCC(Cn2cnc3ccccc32)CC1 | -8 | -1 | 0 | -7
CCOC(=O)c1c(NC(=O)c2cc3nc(-c4ccc(F)cc4)cc(C(F)(F)F)n3n2)sc2c1CCCC2 | -4 | 1 | 0 | 12
COc1cc(-c2c3cc(O)c(=O)cc-3oc3cc(O)c(O)cc23)ccc1C | 106* | -1 | 0 | 3

Screening results deposited in PubChem BioAssay by The Scripps Research Institute Molecular Screening Center.
